An excerpt weighted towards active compounds, which were near 4.2% of everything screened.
Wnt act = activators of Wnt/beta-catenin signaling; Wnt/beta-catenin reporter cell assay, activator, plate reader; activation, % at 9.35 µM; hit rate 1.2% among 300,000; in the data active means activation above about 30%, passing the limit was not always enough;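 further: 0% = neutral control wells and 100% = positive control wells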
AHR act = activators of human aryl hydrocarbon receptor. activation, % at 5 µM. hit rate 2.5% among 320,000. AHR-responsive luciferase reporter cells, luminescence; in the data active means activation above about 47%;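 further: 0% = vehicle wells and 100% = reference agonist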
Target sequence (P35869 whole entry, looked up): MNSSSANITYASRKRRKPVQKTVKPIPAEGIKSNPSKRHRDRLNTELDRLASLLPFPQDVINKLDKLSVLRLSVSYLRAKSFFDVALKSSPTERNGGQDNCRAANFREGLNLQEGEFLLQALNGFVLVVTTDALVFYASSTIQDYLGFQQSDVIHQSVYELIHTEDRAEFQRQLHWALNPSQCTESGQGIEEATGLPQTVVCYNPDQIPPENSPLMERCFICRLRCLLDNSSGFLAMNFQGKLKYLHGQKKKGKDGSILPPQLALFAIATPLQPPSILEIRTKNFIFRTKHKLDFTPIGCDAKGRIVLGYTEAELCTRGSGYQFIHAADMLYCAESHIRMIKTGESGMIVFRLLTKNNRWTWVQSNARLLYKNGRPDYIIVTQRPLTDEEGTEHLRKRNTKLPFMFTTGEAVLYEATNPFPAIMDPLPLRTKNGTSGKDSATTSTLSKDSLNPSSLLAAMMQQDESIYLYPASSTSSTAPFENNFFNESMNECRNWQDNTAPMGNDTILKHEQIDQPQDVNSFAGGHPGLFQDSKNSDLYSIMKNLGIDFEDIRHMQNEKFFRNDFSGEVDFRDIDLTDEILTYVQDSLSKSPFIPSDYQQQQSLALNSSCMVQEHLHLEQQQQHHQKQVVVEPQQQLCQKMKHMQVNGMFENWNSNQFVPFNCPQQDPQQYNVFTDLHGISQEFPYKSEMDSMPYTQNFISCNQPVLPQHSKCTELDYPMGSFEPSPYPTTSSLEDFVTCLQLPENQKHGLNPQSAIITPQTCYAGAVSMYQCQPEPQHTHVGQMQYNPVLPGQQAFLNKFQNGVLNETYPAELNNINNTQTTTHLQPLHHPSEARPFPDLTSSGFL
MITF act = MITF TRPM1 promoter activation in melanoma cells; SK-MEL-5 TRPM1-promoter luciferase, 24 h; % of positive control, neutral wells = 0; activation, % at 12.5 µM; hit rate 0.75% among 300,000; AID 588334;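 active means mean activation of at least 80% with every replicate also reaching 80%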;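 further: 0% = neutral control wells and 100% = parthenolide positive control wells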
FXN GAA850 act = frataxin GAA850 promoter activation | AID 540364 | HEK293 lucGAA850 FXN promoter luciferase reporter, 24 h; percent of 10 µM SAHA response | hit rate 0.56% among 360,000 | activation, % at 6 µM;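 active means activation above the average of all compounds screened plus 3 SD, cutoff fixed separately per campaign, cut at about 7.5% in these data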;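 further: 0% = DMSO wells and 100% = 10 µM SAHA wells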
esBAF inh = SWI/SNF esBAF complex inhibition; hit rate 2% among 350,000; reporter increase, % at 12.5 µM; mouse ES cells, Bmi1-luciferase knock-in reporter, 24 h; 100% = twice the neutral-well signal; in the data active means activation above about 40%;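 further: 0% = median of the plate's neutral control wells and 100% = double that signal; a rise in the Bmi1 reporter signal indicates esBAF inhibition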
The depositor's hits bear a star; ? = inconclusive; . = no result given.

SMILES	Wnt act	AHR act	MITF act	FXN GAA850 act	esBAF inh
CC(/C=C\c1ccccc1)=C/C(=O)O	14	1	2	2	.
COC(=O)C[C@@H]1CC[C@H]2[C@H](COc3ccc(NS(=O)(=O)c4ccc(C)cc4)cc3C(=O)N2C)O1	.	.	.	.	3
CN(C)CC(=O)Nc1ccc2c(c1)[C@H]1C[C@H](CC(=O)NCC3CC3)O[C@@H](CO)[C@H]1O2	.	.	.	.	6
CC(=O)Nc1sc(N/N=C\c2ccccc2Cl)nc1-c1cccs1	1	59*	-12	-9	.
Cn1c(N/N=C/c2c[nH]c3ccccc23)nc2ccccc21	13	56*	44	2	.
Cn1c(N=NC(=O)c2ccccc2)c(O)c2ccccc21	?	96*	-19	0	.
N#C/C(=C(/O)c1ccco1)c1nc2ccccc2s1	4	20	43	4	58*
Cc1ccnc(NC(=O)c2ccc(Cl)s2)c1	.	9	87*	5	61*
CC(C)(C)n1cnc2cc(NC(=O)c3ccc(Cl)cc3)ccc21	43*	2	.	4	7
O=C(Nc1nc2nccc(-c3ccccc3)n2n1)C(Cl)(Cl)Cl	11	54*	8	4	.
Cc1c(-c2ccc(/C=N/NC(=O)C(=O)Nc3ccccc3F)o2)cccc1[N+](=O)[O-]	-2	1	.	0	.
CCC(=O)Nc1cc(C(=O)OCC(=O)c2ccc(Cl)cc2Cl)ccc1C	.	0	0	-2	3
COc1ccc(-n2c(CN3CCC(C(N)=O)CC3)nc3ccc([N+](=O)[O-])cc3c2=O)c(OC)c1	5	19	-7	2	4
Cc1ccc(S(=O)(=O)N(C)C)cc1NC(=S)Nc1cccc2ccccc12	2	59*	-17	-1	4
CN1CCc2c(sc(NC(=O)Cc3ccccc3)c2C(N)=O)C1	2	11	.	-1	-7
Cc1ccc(S(=O)(=O)Nc2cccc3c2O[C@H](CN(C)C(=O)Nc2cccc4ccccc24)[C@@H](C)CN([C@H](C)CO)C3=O)cc1	.	.	.	.	11
c1ccc2c(COn3nnc4ccccc43)cccc2c1	.	-1	64	5	56*
Cc1ccc(S(=O)(=O)Nc2ccc3c(c2)C(=O)N([C@H](C)CO)C[C@@H](C)[C@H](CN(C)S(=O)(=O)c2c(C)noc2C)OCCCC[C@H](C)O3)cc1	.	.	.	.	-4
COc1ccc(/C=C/C(=O)Nc2ccc(N3CCOCC3)cc2)cc1	.	-1	-3	4	.
CC(=O)N(C)c1ccc(N=Nc2c(C)[nH]n(C(N)=S)c2=O)cc1	51*	6	32	2	.
Cc1ccc(S(=O)(=O)N2C[C@H](O)COC[C@H]3O[C@H](CC(=O)NCc4ccc5c(c4)OCO5)CC[C@@H]32)cc1	.	.	.	.	-3
C/C(=N\NS(=O)(=O)c1ccc([N+](=O)[O-])cc1)c1ccc(NC(=O)c2ccco2)cc1	34*	3	68	2	0
O=C(C[C@@H]1C=C[C@@H](NC(=O)CC2CC2)[C@@H](CO)O1)NCc1ccc(-c2ccccc2)cc1	.	.	.	.	4
CO[C@H]1CN(C)C(=O)c2cc(NC(=O)c3cnccn3)ccc2OC[C@H](C)N(C(C)=O)C[C@@H]1C	.	.	.	.	3
CC(CC(=O)c1cccs1)CC(=O)c1cccs1	15	1	69	6	70*
SMILES	Wnt act	AHR act	MITF act	FXN GAA850 act	esBAF inh
Oc1ccc(/C=N/Nc2ccc(Cl)nn2)cc1O	8	6	47	6	30
CCNC(=O)Nc1ccc2c(c1)C(=O)N(C)[C@H]1CC[C@H](CC(=O)N[C@H](C)c3ccccc3)O[C@H]1CO2	.	.	.	.	0
C[C@H]1CN([C@@H](C)CO)C(=O)c2cc(NS(=O)(=O)c3cccs3)ccc2O[C@H]1CN(C)S(=O)(=O)c1ccc(Cl)cc1	.	.	.	.	-2
COc1ccc(CCNC(=O)CN2C(=O)c3ccccc3C2=O)cc1	.	2	7	2	6
CC1(C)Cc2c(cnn2-c2ccc(F)cc2)C(NC(=O)C2=NNC(=O)CC2)C1 (stereo not given)	-1	3	31	4	52*
COc1ccc2nc(NC(=O)C3CCCO3)sc2c1 (stereo not given)	11	5	43	0	.
COc1ccccc1C(=O)Nc1ccc2c(c1)OCCO2	.	1	37	4	59*
C[C@H](CO)N1C[C@H](C)[C@@H](CN(C)S(=O)(=O)c2ccccc2)Oc2ccc(NC(=O)c3ccncc3)cc2CC1=O	.	.	.	.	0
O=C(CSCc1ccc(F)cc1)Nc1ccc(F)cc1	.	3	24	2	.
C[C@H](CO)N1C[C@H](C)[C@@H](CN(C)CC2CCCC2)Oc2ncc(-c3ccc(C#N)cc3)cc2C1=O	.	.	.	.	1
COc1cccc(C(=O)Cn2c(Br)nc3c2c(=O)n(C)c(=O)n3C)c1	49*	10	-22	-1	9
